Sampled rows, rich in hits. Any-hit rate of the full collection: about 18%.
IL-1B inflam inh: blocks inflammasome-driven IL-1 beta release; activity change, % at 57.5 µM; 360,000 tested, 4.7% active; THP-1 LPS/ATP IL-1B secretion, AlphaLISA, 16 h; active compounds read low; in the data active = activity change below about -50%; inconclusive = mostly about -30% to -49%
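THP-1 cells pretreated 1 hr with compounds (up to 57.5 uM final), then stimulated with LPS (250 ng/mL final) plus ATP (1.25 mM final); secreted IL-1B measured by AlphaLISA after 16 hr, decreased signal indicating inhibition.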
LDHA inh: blocks human lactate dehydrogenase A; purified LDHA, NADH/diaphorase-resazurin fluorescence; active compounds read low; 480,000 tested, 0.15% active; P00338; activity change, % (values are at about 110 or 230 µM); AID 1347041; in the data active = activity change below about -30%; inconclusive = mostly about -25% to -30%;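 also: plate controls were DMSO wells for no effect and wells without enzyme for full effect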
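Remaining NADH was detected by diaphorase (0.133 mg/mL) converting 37 µM resazurin to fluorescent resorufin, read at 0 and 20 minutes. The preceding 5-minute room-temperature reaction used 2 nM LDHA, 0.2 mM sodium pyruvate and 0.06 mM NADH at pH 7.4.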
VP16 counter: counter-screen for ROR gamma inhibitors: Gal4-VP16 reporter. AID 2546. Potency, µM (doses to about 53.6 µM), inactives show at the highest dose activity, negative = inhibition, actives largely listed as inhibitors. Drosophila S2 Gal4-VP16 UAS-luciferase, luminescence, 20 h. 310,000 tested, 3.5% active;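 also: Gal4-VP16 expression switched on by copper sulfate through the metallothionein promoter; potency is read from the fitted curve at half-maximal effect; nearly all actives have a fitted effect of over 50% in size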
DT40 TDP1 no CPT: qHTS for Inhibitors of human tyrosyl-DNA phosphodiesterase 1 (TDP1): qHTS in cells in absence of CPT | AID 686978, 2013 | DT40 Tdp1-/- hTDP1 cells, no CPT, ATP luminescence, 48 h | 420,000 tested, 15% active | Potency, µM (titrated, usually from 46.2 µM), for the others: at the top dose activity change, negative = growth inhibition, hits mostly inhibitors; also: potency is read from the fitted curve at half-maximal effect; nearly all actives have a fitted effect of over 55% in size
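Chicken DT40 Tdp1-/- cells stably complemented with human TDP1 were seeded at 400 cells/well with DMSO in place of 20 nM camptothecin. After compound pinning, cells grew at least 48 hr at 37 °C; viability read by CellTiter-Glo luminescence.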
TDP1 cell CPT: DT40-hTDP1 cell growth loss with CPT; AID 686979; chicken DT40 Tdp1-/-;hTDP1 cells + 20 nM CPT, ATP luminescence, 48 h; 420,000 tested, 12% active; Potency, µM (top dose mostly 46.2 µM), for the others: top-dose activity change, negative = growth inhibition, hits mostly inhibitors; also: potency is read from the fitted curve at half-maximal effect; nearly all actives have a fitted effect of over 55% in size
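Chicken DT40 Tdp1-/- cells stably complemented with human TDP1 were seeded at 400 cells/well in medium containing 20 nM camptothecin, exposed to pin-transferred compounds, and grown at 37 °C for at least 48 hr. Viability was read as ATP luminescence.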
RORg inh: ROR gamma (mouse) transcription inhibition; P51450; Drosophila S2 Gal4-RORgamma UAS-luciferase reporter, 20 h; Potency, µM (titrated, usually from 53.6 µM), without a hit: at the highest dose activity change, negative = inhibition, usual class: inhibitors; 310,000 tested, 5.4% active; AID 2551; also: potency is read from the fitted curve at half-maximal effect; nearly all actives have a fitted effect of over 60% in size
Target sequence (P51450 whole entry, looked up, the tested form may be a part): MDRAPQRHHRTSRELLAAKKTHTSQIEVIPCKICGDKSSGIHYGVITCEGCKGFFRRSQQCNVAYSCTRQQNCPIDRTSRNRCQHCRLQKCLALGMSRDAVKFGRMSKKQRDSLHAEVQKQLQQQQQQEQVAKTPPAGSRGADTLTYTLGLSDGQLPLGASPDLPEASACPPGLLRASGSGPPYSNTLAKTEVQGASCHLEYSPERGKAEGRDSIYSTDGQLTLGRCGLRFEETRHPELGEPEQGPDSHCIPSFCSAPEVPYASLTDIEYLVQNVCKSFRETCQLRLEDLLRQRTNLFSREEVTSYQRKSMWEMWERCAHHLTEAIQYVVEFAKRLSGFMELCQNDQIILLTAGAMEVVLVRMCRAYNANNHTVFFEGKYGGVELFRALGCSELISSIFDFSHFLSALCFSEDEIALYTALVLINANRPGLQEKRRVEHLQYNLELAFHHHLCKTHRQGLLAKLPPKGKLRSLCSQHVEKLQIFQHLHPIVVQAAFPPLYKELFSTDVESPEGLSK
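ROR gamma transcriptional activity was tracked as Gal4-UAS luciferase output in stably transfected Drosophila Schneider cells, with compound added 1 hr before 700 uM copper sulfate induction and a 20 hr ambient-temperature incubation.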
Starred values were filed as active, the others as inactive; ? = inconclusive; . = not tested or not shown; [ ] = dose if it differs, or a comment. Unless noted, calls follow the shape of the dose curve; as a rule, active = well fitted curve in the direction sought with a large enough effect; inconclusive = small, poorly fitted or top-dose-only effect, or another doubt; inactive = no such curve, though single readings can be large; an effect the other way counts as inactive or inconclusive. Unless noted, % is scaled to controls: 0 for no effect and ±100 for the full control effect.

SMILES | IL-1B inflam inh | LDHA inh | VP16 counter | DT40 TDP1 no CPT | TDP1 cell CPT | RORg inh
CC(C)NC(=O)CNC(=O)c1nc(-c2cccc3[nH]ccc23)no1 | . | 5.7 | . | . | . | .
CC(C)Cc1ccc(C(=O)Nc2ccc(Cc3ccncc3)cc2)o1 | -91.1* | 1.4 | -12.0% | ? | ? | ?
Cc1ccc(S(=O)(=O)Nc2ccc(Nc3nccn4c(-c5ccc6ccccc6c5)cnc34)cc2)cc1 | -7.2 | -87.4* | . | ? | ? | .
CC(C)=NNc1ncnc2nc[nH]c12 | 89.4 | -4.1 | . | 14.6µM* | 20.6µM* | .
O=C1CC(NS(=O)(=O)c2ccc([N+](=O)[O-])cc2)CN1c1ccc2c(c1)OCCO2 (stereo unspecified) | -0.7 | -6.0 | . | -17.4% | -11.9% | .
Cc1cnc(C(=O)Nc2ccc(-n3cnnn3)cc2)cn1 | 8.7 | -16.4 | 2.1% | ? | 18.4µM* | 15.8%
CCC(=O)Nc1ccc(Cl)c(NC(=O)c2ccc3c(c2)OCO3)c1 | . | -6.1 | . | . | . | .
O=C1c2ccccc2C(Nc2cccnc2)N1Cc1ccccc1 (stereo unspecified) | 0.0 | 0.2 | 11.7% | -19.8% | -13.2% | -15.0%
CCCS(=O)(=O)c1c(S(=O)(=O)CCC)c2ccccn2c1C(=O)OC | 7.3 | -3.2 | 0.5% | 16.4µM* | 20.6µM* | 30.0%
O=C(Nc1nc(OCC(F)(F)F)cnc1/C=C\c1ccccc1)c1ccsc1 | -4.9 | -9.4 | . | ? | 23.1µM* | .
CCc1ccc(C2=C(C)C(N3CCC(C(=O)NCCc4ccco4)CC3)=NS2(=O)=O)cc1 | . | -2.1 | . | 18.4µM* | ? | .
Cc1ccc(-c2nnc(Nc3ccc(CC(N)=O)cc3)c3ccccc23)cc1S(=O)(=O)NCC1CCCO1 (stereo unspecified) | ? | -13.2 | 3.5% | 3.3% | 0.9% | 5.5%
Cc1ccc(-c2csc3ncnc(Sc4nnnn4C4CC4)c23)cc1 | . | -10.9 | . | 11.2µM* | 10µM* | .
COC(=O)c1cccc(NC(=S)NCc2ccc(F)cc2)c1 | -5.3 | -3.6 | ? | ? | -5.0% | 10µM*
C[C@H]1CN=C(N(C)C)N1CCCC1CCCCC1 | -9.0 | 0.3 | . | 16.4µM* | 20.6µM* | .
COc1ccc(CNC(=O)c2cccc3c(-c4cnn(C)c4)coc23)cc1OC | ? | 3.8 | . | ? | ? | .
CCSc1nc(N)c2c3c(sc2n1)CCCC3C (stereo unspecified) | . | 2.2 | . | . | . | .
Fc1ccc2ncc3c(-c4ccccc4)n[nH]c3c2c1 | . | -2.2 | . | -15.2% | -4.4% | .
Cn1nnnc1SCC(=O)N(C1CCCCC1)C1CCCCC1 | -9.9 | -8.2 | -0.9% | 18.4µM* | 16.4µM* | 16.1%
Cc1ccc(NC(=O)c2ccc3c(Cl)c4c(nc3c2)CCCC4)c(Cl)c1 | . | -0.8 | . | . | . | .
CC1=C(C(=O)Nc2ccc([N+](=O)[O-])cc2)C(c2cccc(C(F)(F)F)c2)NC(=S)N1c1ccccc1 (stereo unspecified) | ? | -4.0 | ? | 16.4µM* | 13µM* | ?
O=c1[nH]cnc2c1ncn2[C@H]1C[C@H](O)[C@@H](CO)O1 | . | -2.0 | . | ? | 12.6µM* | .
CC(CN1CCOCC1)OC(=O)c1ccc(Br)cc1 (stereo unspecified) | 31.1 | 11.6 | ? | 0.651µM* | 0.92µM* | 2µM*
O=C(O)CCCNc1cc(N2CCN(C(=O)c3ccco3)CC2)c2noc3c2c1C(=O)c1ccccc1-3 | ? | 1.6 | -13.8% | ? | ? | ?
O=C(NN=C1CCCC1)c1cccs1 | 8.8 | -7.9 | ? | 4.1% | 11.3% | ?
SMILES | IL-1B inflam inh | LDHA inh | VP16 counter | DT40 TDP1 no CPT | TDP1 cell CPT | RORg inh
CC(C)c1ccc(CNc2ccc3c(c2)ncn3C)cc1 | 0.0 | 8.7 | ? | ? | 23.1µM* | -24.1%
COC(=O)c1c(NC(=O)COc2ccc(C(C)C)cc2)sc2c1CCCC2 | . | 0.1 | . | 23.1µM* | ? | .
O=C(COc1cccc(Br)c1)Nc1ccc(NC(=O)C2CC2)cc1 | . | -15.1 | . | . | . | .
Cc1ccc(Nc2nnc(SCC(O)=C(C#N)c3nc4ccccc4[nH]3)s2)c(C)c1 | 30.5 | 4.8 | . | ? | -18.7% | .
O=C(O)CCCCCN1C(=O)/C(=C\c2ccc(-c3ccc(Cl)cc3)o2)SC1=S | 6.4 | -0.5 | 8.9% | ? | ? | 28.5%
O=C1NC(Cc2ccc(O)cc2)c2nc3cc(F)c(F)cc3c(=O)n2-c2cc3ccccc3cc21 (stereo unspecified) | -28.1 | 3.8 | . | ? | ? | .
Cc1cccc(-c2nn(-c3ccccc3)cc2C(=O)N2CCN(C3CCS(=O)(=O)C3)CC2)c1 (stereo unspecified) | 1.8 | -13.1 | . | -5.5% | -3.9% | .
CC(C)CN(C(=O)COC(=O)c1n[nH]c2ccccc12)C1CCS(=O)(=O)C1 (stereo unspecified) | . | 0.2 | . | . | . | .
CCOc1cc(CNc2ccc3cn[nH]c3c2)ccc1OC | -19.0 | 28.3 | -24.7% | 20.6µM* | ? | -41.7%
CC(=O)c1csc(-c2cccc(-c3nc4ccc(Cl)cn4c3NC3CCCCC3)c2)c1 | -22.2 | -4.0 | . | ? | 20.6µM* | .
CCc1ccc(C(CNC(=O)c2nn(C)c(=O)c3ccccc23)N(C)C)cc1 (stereo unspecified) | . | -1.1 | . | . | . | .
CN(CC(=O)Nc1ccc(F)cc1)C(=O)COc1ccc(C(=O)c2ccccc2)cc1 | -18.3 | -3.1 | 0.7% | 20.6µM* | ? | 42.8%
S=C1N(c2ccccc2)CN(C2CCCCC2)CN1c1ccccc1 | -11.7 | -12.2 | 20µM* | ? | ? | 11.2µM*
CC(/C=N/NC(=O)c1ccc(Cn2cc([N+](=O)[O-])cn2)o1)=C\c1ccccc1 | -52.4* | -8.1 | 1.4% | -10.3% | -16.5% | 11.5%
Cc1ccc(-c2cnc3c(Nc4cccc(OC(F)(F)C(F)F)c4)nccn23)cc1 | -17.3 | -38.6* | . | 16.4µM* | 23.1µM* | .
CC12CC3(C)CC(N)(C1)CC(C(=O)O)(C2)C3 | . | -1.5 | . | . | . | .
Cn1nc(C(=O)NCC(c2ccco2)N2CCCC2)c2ccccc2c1=O (stereo unspecified) | . | -5.0 | . | . | . | .
COc1ccc(CN2C(=O)/C(=C/c3ccncc3)SC2=S)cc1 | -82.2* | 0.5 | ? | 9.2µM* | 23.1µM* | ?
O=C(O)C1CCN(/C=C/C(=O)C(F)(F)F)CC1 | . | -1.1 | . | . | . | .
Cc1ccccc1C(=O)Nc1nc2c(s1)CC(C(C)(C)C)CC2 (stereo unspecified) | . | -1.7 | . | 11.6µM* | 16.4µM* | .
CCOC(=O)C(=Cc1ccc(Br)cc1)C(=O)OCC | -96.9* | -3.4 | ? | 2.91µM* | 11.6µM* | 14.1µM*
